From ChEMBL document CHEMBL5606458, “ASAP - ZIKV NS2B-NS3 protease fluorescence single point” (2024)
The campaign covered roughly 2,700 compounds. About 160 (5.9%) showed an effect of 50% or more. This is one part of a sample in which strong results are shown more often than they occur.

Target: Nonstructural protein 3 (Zika virus) (UniProt A0A024AXB9)
[1] = PRVABC59, Concentration 15.0 uM, Number of replicates 1.0
[2] = PRVABC59, Concentration 50.0 uM, Number of replicates 1.0

Nonstructural protein 3 (Zika virus), sequence (A0A024AXB9 as listed by the source): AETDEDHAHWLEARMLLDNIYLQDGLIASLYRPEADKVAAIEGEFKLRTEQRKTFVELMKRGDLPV

SMILES: CCOc1ccccc1CCNC(=O)c1cc(Cl)ccc1NS(=O)(=O)c1ccc(Oc2ccccc2Cl)cc1
- inhibition [1]: 9.83%

SMILES: CNC(=O)c1cc(Cl)ccc1NS(=O)(=O)c1ccc2[nH]cnc2c1
- inhibition (PRVABC59, Concentration 49.5 uM, Number of replicates 2.0, Standard deviation 2.3657282322003765 %): -9.41%

SMILES: Cc1cc(CO)c2cccc(Nc3cc(C)on3)c2n1
- inhibition (PRVABC59, Concentration 49.95 uM, Number of replicates 2.0, Standard deviation 0.1664787029188791 %): -8.71%

SMILES: CN(C(=O)c1cc(Cl)ccc1NS(=O)(=O)c1ccc(Oc2ccccc2Cl)cc1)[C@H]1CS(=O)(=O)C[C@@H]1O
- inhibition [1]: 1.21%

SMILES: Cc1cc(CO)c2cccc(C[C@H](NC(=O)c3cc(C(=O)O)[nH]n3)C(=O)O)c2n1
- inhibition (PRVABC59, Concentration 49.95 uM, Number of replicates 2.0, Standard deviation 1.6911148062176817 %): 1.37%
- inhibition (PRVABC59, Concentration 99.9 uM, Number of replicates 2.0, Standard deviation 1.9620942703325182 %): 8.92%

SMILES: O=Cc1ccc(N2CCC(C(=O)Nc3ccc(C(F)(F)F)cc3[N+](=O)[O-])CC2)cc1
- inhibition [2]: 22.3%

SMILES: O=C(c1cc(Cl)ccc1NS(=O)(=O)c1ccc(Oc2ccccc2Cl)cc1)N1CCC(c2nc3ccccc3[nH]2)CC1
- inhibition [1]: 20.5%

SMILES: Cc1cc(CO)c2cccc(Nc3nonc3C(N)=O)c2n1
- inhibition (PRVABC59, Concentration 49.95 uM, Number of replicates 2.0, Standard deviation 1.4175935710362748 %): 4.15%
- inhibition (PRVABC59, Concentration 99.9 uM, Number of replicates 2.0, Standard deviation 2.0633301575187155 %): 4.07%

SMILES: Cc1cc(CO)c2cccc(Cc3cccc(C(=O)Nc4nonc4C(N)=O)c3)c2n1
- inhibition (PRVABC59, Concentration 49.95 uM, Number of replicates 2.0, Standard deviation 1.609742570683987 %): 20.1%
- inhibition (PRVABC59, Concentration 99.9 uM, Number of replicates 2.0, Standard deviation 0.8074931564941592 %): 55.3%

SMILES: Cc1cc(CO)c2cccc(Cc3cccc(C(=O)N[C@@H](CCC(N)=O)C(=O)O)c3)c2n1
- inhibition (PRVABC59, Concentration 49.95 uM, Number of replicates 2.0, Standard deviation 1.9977585963676485 %): 14.4%
- inhibition (PRVABC59, Concentration 99.9 uM, Number of replicates 2.0, Standard deviation 0.9280938346971718 %): 36%

SMILES: Cc1cc(CO)c2cccc(Cc3ccccc3C(=O)Nc3cccc(C(N)=O)c3)c2n1
- inhibition (PRVABC59, Concentration 49.95 uM, Number of replicates 2.0, Standard deviation 0.5610502494199251 %): -2.71%
- inhibition (PRVABC59, Concentration 99.9 uM, Number of replicates 2.0, Standard deviation 0.1363299663609753 %): 0.693%

SMILES: Cc1cc(CO)c2cccc(Cc3ccccc3C(=O)Nc3nonc3C(N)=O)c2n1
- inhibition (PRVABC59, Concentration 49.95 uM, Number of replicates 2.0, Standard deviation 0.12584307180819165 %): -4.45%
- inhibition (PRVABC59, Concentration 99.9 uM, Number of replicates 2.0, Standard deviation 0.39850300453014226 %): -1.53%

SMILES: Cc1cc(CO)c2cccc(CC(=O)Nc3nonc3C(N)=O)c2n1
- inhibition (PRVABC59, Concentration 49.95 uM, Number of replicates 2.0, Standard deviation 0.05598719921229546 %): 82%
- inhibition (PRVABC59, Concentration 99.9 uM, Number of replicates 2.0, Standard deviation 1.0790078750483718 %): 86.1%

SMILES: Cc1cc(CO)c2cccc(CC(=O)N[C@@H](CCC(N)=O)C(=O)O)c2n1
- inhibition (PRVABC59, Concentration 49.95 uM, Number of replicates 2.0, Standard deviation 0.13741625923449508 %): 69.6%
- inhibition (PRVABC59, Concentration 99.9 uM, Number of replicates 2.0, Standard deviation 0.11197439842459092 %): 81.6%

SMILES: Cc1cc(CO)c2cccc(Cc3ccccc3C(=O)N[C@@H](CCC(N)=O)C(=O)O)c2n1
- inhibition (PRVABC59, Concentration 49.95 uM, Number of replicates 2.0, Standard deviation 1.0696657731948411 %): -4.71%
- inhibition (PRVABC59, Concentration 99.9 uM, Number of replicates 2.0, Standard deviation 0.7655451252044032 %): 0.649%

SMILES: Cc1cc(CO)c2cccc(CC(=O)Nc3cccc(C(N)=O)c3)c2n1
- inhibition (PRVABC59, Concentration 49.95 uM, Number of replicates 2.0, Standard deviation 0.035627236808440856 %): 58.9%
- inhibition (PRVABC59, Concentration 99.9 uM, Number of replicates 2.0, Standard deviation 0.025447255606513557 %): 72.8%

SMILES: Cc1cc(CO)c2cccc(Cc3cccc(C(=O)Nc4cccc(C(N)=O)c4)c3)c2n1
- inhibition (PRVABC59, Concentration 49.95 uM, Number of replicates 2.0, Standard deviation 0.1992514179713741 %): -3.36%
- inhibition (PRVABC59, Concentration 99.9 uM, Number of replicates 2.0, Standard deviation 0.4299637092619174 %): -0.56%

SMILES: Cc1cc(CO)c2cccc(Cc3cccc(C(=O)NCC(N)=O)c3)c2n1
- inhibition (PRVABC59, Concentration 49.95 uM, Number of replicates 2.0, Standard deviation 1.0591786257609663 %): -5.74%
- inhibition (PRVABC59, Concentration 99.9 uM, Number of replicates 2.0, Standard deviation 0.9490662751035868 %): -1.72%

SMILES: Cc1cc(CO)c2cccc(CC(=O)Nc3ccc(C(=O)O)o3)c2n1
- inhibition (PRVABC59, Concentration 49.95 uM, Number of replicates 2.0, Standard deviation 1.3790313962849292 %): 42.9%
- inhibition (PRVABC59, Concentration 99.9 uM, Number of replicates 2.0, Standard deviation 0.49288480262410383 %): 40.6%

SMILES: O=C(Nc1nc2[nH]cnc2c(=O)[nH]1)c1cc(Cl)ccc1NS(=O)(=O)c1ccc(Oc2ccccc2Cl)cc1
- inhibition [1]: 21.9%

SMILES: CN(C)Cc1ccc(NCc2ccc(N3CCN(C)CC3)cc2)nc1
- inhibition (PRVABC59, Concentration 49.5 uM, Number of replicates 2.0, Standard deviation 0.4640657991367188 %): -2.39%
- inhibition (PRVABC59, Concentration 99.01 uM, Number of replicates 2.0, Standard deviation 0.7284754441158133 %): -1.05%
- inhibition (PRVABC59, Concentration 198.0 uM, Number of replicates 2.0, Standard deviation 0.8166119221974307 %): 1.21%

SMILES: O=Cc1ccc(N2CCC(C(=O)Nc3c(Cl)cccc3[N+](=O)[O-])CC2)cc1
- inhibition [2]: 21.7%

SMILES: CN1CCN(c2ccc(CNS(=O)(=O)c3ccc(C(N)=O)cc3)cc2)CC1
- inhibition (PRVABC59, Concentration 49.5 uM, Number of replicates 2.0, Standard deviation 3.1298940912505486 %): -2.93%
- inhibition (PRVABC59, Concentration 99.01 uM, Number of replicates 2.0, Standard deviation 2.0491409994990377 %): -9.18%

SMILES: CC(C)N(Cc1cnn(C)c1)C(=O)c1cc(Cl)ccc1NS(=O)(=O)c1ccc(Oc2ccccc2Cl)cc1
- inhibition [1]: 21.9%

SMILES: CN(C(=O)c1cc(Cl)ccc1NS(=O)(=O)c1ccc(Oc2ccccc2Cl)cc1)[C@H]1CCN(Cc2ccccc2)C1
- inhibition [1]: 18.4%

SMILES: CCc1cccc2[nH]c(C(=O)N3C[C@H](n4cc(CO)nn4)CCC3(C)C)cc12
- inhibition (PRVABC59, Concentration 49.5 uM, Number of replicates 2.0, Standard deviation 1.345657751466366 %): 1.61%
- inhibition (PRVABC59, Concentration 99.01 uM, Number of replicates 2.0, Standard deviation 0.921351350459793 %): 4.33%
- inhibition (PRVABC59, Concentration 198.0 uM, Number of replicates 2.0, Standard deviation 1.6164058188461652 %): 5.38%

SMILES: O=C(NCC[C@H](O)c1ccccc1)c1cc(Cl)ccc1NS(=O)(=O)c1ccc(Oc2ccccc2Cl)cc1
- inhibition [1]: 38.9%
